Test results: PubChem BioAssay (NCI)
About 83,000 compounds went through this panel and 20% of them were active in at least one assay; those are over-represented in the sample as a whole.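 48-hour exposure, single concentration, 96-well plates; percent growth endpoint where 0 means no net growth. Active: below 10.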 The source made the active and inactive calls.

Tests used:
Assay in all cases: NCI-60 one-dose screen, 48 h (100 = growth as untreated, 0 = no growth, -100 = all killed)
Conditions in all cases: 10 µM unless noted
[1] = tested on: BT-549 breast
[2] = tested on: MDA-MB-435 melanoma
[3] = tested on: SW-620 colon
[4] = tested on: MCF7 breast
[5] = tested on: HCT-116 colon
[6] = tested on: HCC-2998 colon
[7] = tested on: KM12 colon
[8] = tested on: T-47D breast

Measured: growth

COc1cc(-c2nc(SCCC(C)C)nc(Nc3ccc(S(N)(=O)=O)cc3)c2C#N)cc(OC)c1OC
active: [5] 3.77%
inactive: [1] 27.6% | [2] 22.2% | [3] 36.3% | [4] 16.9% | [6] 35.2% | [7] 19.9%

N#CCCc1c[nH]c2ccccc12
inactive: [1] 97.6% | [2] 101% | [3] 92% | [4] 94.8% | [5] 92.8% | [6] 113%

COc1cc(-c2nc(SCCC(C)C)nc(Nc3ccccc3)c2C#N)cc(OC)c1OC
inactive: [2] 92.9% | [3] 104% | [4] 92.7% | [5] 91.7% | [6] 116% | [7] 100%

Oc1cc(Nc2ccnc3cc(Cl)ccc23)c2ncccc2c1
inactive: [8] 52.1% | [2] 70% | [3] 66.6% | [4] 61% | [6] 112% | [7] 87.6%

CSc1nc(=S)c2nc(SC)n(-c3ccccc3)c2[nH]1
inactive: [1] 104% | [2] 103% | [3] 97.1% | [4] 90.7% | [5] 93.1% | [6] 115%

CCCC(NC(=O)OCc1ccccc1)C(=O)O (stereo not given)
inactive: [8] 99.6% | [2] 109% | [3] 97.9% | [4] 96% | [7] 109%

O=C(CSc1nc2ccc([N+](=O)[O-])cc2[nH]1)Nc1cccc(Cl)c1
inactive: [1] 17.2% | [2] 20.5% | [3] 39.9% | [4] 15.3% | [5] 14.7% | [6] 34.4% | [7] 23.9%

CCN(CC)c1ccc(/C=C/c2ccc3cc(C)ccc3[n+]2CC)cc1
active: [1] 1.38% | [2] -33.3% | [4] 3.46% | [5] 7.53%
inactive: [3] 17.6% | [6] 16.5%

C=CCCCCOc1ccccc1-c1cnc(OCCCCC=C)n1C
inactive: [8] 61.9% | [3] 30.8% | [4] 42.2% | [5] 61% | [6] 61.1% | [7] 38.4%
